# Compound activity deposited in PubChem by Johns Hopkins Ion Channel Center.
# KCNQ2 block: blocks the rat KCNQ2 potassium channel | O88943 | CHO-K1 KCNQ2, FluxOR thallium flux, 20 min; active compounds read low | B-score at 10 µM | 310,000 tested, 1.1% active | AID 2156;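 active means fluorescence ratio B-score at most minus 3 library SDs, with starting brightness B-score within 2 library SDs, cut at about -5.5 in these data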
# KCNQ2 pot: potentiators of rat KCNQ2 potassium channel; O88943; CHO-K1 KCNQ2, FluxOR thallium flux fluorescence; active compounds read high; B-score at 10 µM; 310,000 tested, 0.54% active;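 active means fluorescence ratio B-score at least 3 SD of library B-scores, with initial fluorescence B-score within 3 of them, cut at about 5.3 in these data; same plate scores as AID 2156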;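 further: B-score of peak minus minimum over baseline fluorescence ratio after K+ and Tl+ stimulus; positive B-score means potentiation of KCNQ2 with more thallium influx and brighter signal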
# * hit, by the source's call; i = inactive; nt = no result shown. This is a sample that favours compounds with a hit; in the whole collection about 1.6% have one here.
SMILES,KCNQ2 block,KCNQ2 pot
Cc1ccc(-n2cc(CNCCc3cscn3)c(-c3ccc(F)cc3)n2)cc1,-6.8*,-6.8
COc1ccc(CCNC(=O)c2nn(C)c3c2CS(=O)(=O)c2ccccc2-3)cc1OC,i,1.4
Cn1c(SCc2cccc(C#N)c2)nc2ccccc2c1=O,i,0.31
COc1cc(OC)cc(C(=O)Nc2ccc(N(C)C)c3ccccc23)c1,i,0.66
CC1=NN(C(=O)c2ccc(Br)cc2)C(O)(C(F)(F)OC(F)(F)F)C1 (centres undefined),i,5.7*
C/C(=N\Nc1nc(C)cc(-c2ccccc2)n1)c1ccc(C)o1,-6.1*,-6.1
Clc1ccc(CN2CCC(Cc3ccccc3)CC2)cc1,i,nt
Cc1cc(=O)n2[nH]c(C)c(-c3ccccc3)c2n1,i,nt
O=C(C1=C[C@@H](c2ccccc2)C[C@@H](OCc2ccc(CO)cc2)O1)N1CCN(Cc2ccc3c(c2)OCO3)CC1,-5.8*,-5.8
COc1ccc(NC2CCCN(C(=O)COc3ccc(Cl)cc3C)C2)cc1OC (centres undefined),-6.1*,-6.1
CCOCCCNC(=O)c1ccc2c(c1)OCO2,i,nt
CCOc1ccc(NC(=O)CN(C)C(=O)c2ccc(-c3ccc(C(C)=O)cc3)o2)cc1OCC,i,0.85
Cc1ccc(S(=O)(=O)C/N=C(/NC(=S)N(c2ccccc2)c2ccccc2)c2ccccc2)cc1,-5.9*,-5.9
CCC(CC)C(=O)N1CCN(c2ccccc2)CC1,i,nt
O=C(CSc1cccc[n+]1[O-])Nc1ccc([N+](=O)[O-])cc1Cl,i,nt
COc1ccc(-c2noc(-c3cccnc3)n2)cc1OC,i,nt
Cc1nc(NC(=O)C2CCCC2)sc1Cc1ccc2c(c1)OCO2,i,0.1
COc1ccc(S(=O)(=O)Nc2cc3c4c(oc3c3ccccc23)CC(C)(C)CC4=O)cc1,-6.5*,-6.5
COc1ccc(C(=O)Nc2ccccc2N2CCOCC2)cc1Br,-6.3*,-6.3
Cc1ccc(NC(=O)CSc2nn(-c3ccc(Cl)cc3)c(=S)s2)cc1S(=O)(=O)N(C)C,-7.1*,-7.1
CC(C)c1ccc(N(C(=O)c2snc(C(N)=O)c2N)C(C(=O)NC2CCCC2)c2ccncc2)cc1 (centres undefined),i,1.2
CC1CC(C)CN(C(=O)CCC(=O)Nc2nnc(C3CCCCC3)s2)C1 (centres undefined),i,1.4
CCOc1ccc(C(=O)OC(C)CN2CCN(C)CC2)cc1 (centres undefined),i,nt
O=c1c2ccccc2nc(SCc2cc(F)cc3c2OCOC3)n1Cc1ccco1,-8*,-8
Clc1ccc(OCCSc2ncccn2)c2ccccc12,-5.7*,-5.7
SMILES,KCNQ2 block,KCNQ2 pot
COc1ccccc1NC(=O)c1ccc(Br)c(S(=O)(=O)N2CCCC2)c1,i,0.82
N=c1c2c(ncn1Cc1ccco1)Oc1ccc3ccccc3c1C2c1ccccc1 (centres undefined),i,2.1
O=C(c1ccco1)N1CCCC(c2nc3c(nnn3Cc3ccc(F)cc3)c(=O)[nH]2)C1 (centres undefined),i,0.8
CN1CCN(Cc2c(O)ccc3occ(C(=O)c4ccccc4)c23)CC1,i,1.6
NC(=O)C1(N2CCCCC2)CCN(CC(=O)Nc2ccc(Oc3ccccc3)cc2)CC1,i,0.6
CC(=O)N1c2ccc(S(=O)(=O)N3CCCC(C(=O)NCc4ccccc4Cl)C3)cc2CC1C (centres undefined),-6.2*,-6.2
N#C[C@H]1[C@H](c2ccccc2)[C@](C#N)(C(=O)c2ccccc2)[C@@H]2C=Cc3ccccc3N21,-8.6*,-8.6
O=C(NC(Cc1ccccc1)C(=O)O)NC12CC3CC(CC(C3)C1)C2 (centres undefined),i,nt
CCC1=Nc2cc(C(=O)N3CCCCC3)ccc2Sc2ccc(C)cc21,-5.9*,-5.9
CN(CCOc1ccccc1)C(=O)C1CCN(C(=O)c2ccc(F)cc2)CC1,i,nt
CC(=O)Nc1ccc(CN2CCCC(C(=O)c3cccc(C(F)(F)F)c3)C2)cc1 (centres undefined),i,nt
Cc1ccc(O)c(C(CC(=O)NCc2ccco2)c2ccccc2)c1 (centres undefined),i,16*
O=C(O)Cn1c(=O)c2c3c(sc2n(Cc2ccccc2)c1=O)CCCC3,i,nt
COc1ccc(N2CCN(C(=O)c3cccc(NC(=O)c4ccco4)c3)CC2)cc1,i,1.4
Cc1cccc(-c2nc(CN3CCCC(C(=O)NC4CCCC4)C3)c(C)o2)c1 (centres undefined),i,nt
COc1ccc2nc(N3CCCCC3)c(/C=C3\SC(=S)NC3=O)cc2c1,i,11*
O=C(COc1ccc([N+](=O)[O-])cc1)NNC(=O)Nc1ccccc1F,i,0.35
COc1ccc(CCNC(=O)Cn2ccc3c(OC)cccc3c2=O)cc1OC,i,nt
Cc1ccc(C)c(NC(=S)NNC(=O)c2sccc2C)c1,i,1.6
Cc1ccc(NC(=O)[C@H](Cc2ccccc2)NC(=O)[C@@H]2Cc3ccccc3CN2)c(C)c1,i,nt
CN(C(=O)COC(=O)c1sc2ccccc2c1Cl)C1CCCCC1,i,nt
CCOC(=O)C1CCCN(C(=O)Cn2ncc3c([nH]c4ccc(C)cc43)c2=O)C1 (centres undefined),i,nt
